Test results from PubChem BioAssay AID1851 (National Center for Advancing Translational Sciences (NCATS), 2009).
Out of some 16,000 compounds screened, about 4,000 (25%) were called active. Not shown: some 26% with an inconclusive outcome. Not all results are given here. Values without a mark were called inactive. Calls follow the shape of the dose curve; as a rule, active = well fitted curve in the direction sought with a large enough effect; inconclusive = small, poorly fitted or top-dose-only effect, or effect the other way; inactive = no such curve, though single readings can be large or run the other way.

The molecules below were run against Cytochrome P450 2C9 (Homo sapiens) (UniProt P11712) (assay: Cytochrome panel assay with activity outcomes). Conditions: recombinant CYP, pro-luciferin dealkylation, luminescence, p450-cyp2c9; series mostly up to 57.1 µM; activity, negative = inhibition: at the top concentration.
Sequence of Cytochrome P450 2C9 (Homo sapiens) (P11712 whole entry, looked up): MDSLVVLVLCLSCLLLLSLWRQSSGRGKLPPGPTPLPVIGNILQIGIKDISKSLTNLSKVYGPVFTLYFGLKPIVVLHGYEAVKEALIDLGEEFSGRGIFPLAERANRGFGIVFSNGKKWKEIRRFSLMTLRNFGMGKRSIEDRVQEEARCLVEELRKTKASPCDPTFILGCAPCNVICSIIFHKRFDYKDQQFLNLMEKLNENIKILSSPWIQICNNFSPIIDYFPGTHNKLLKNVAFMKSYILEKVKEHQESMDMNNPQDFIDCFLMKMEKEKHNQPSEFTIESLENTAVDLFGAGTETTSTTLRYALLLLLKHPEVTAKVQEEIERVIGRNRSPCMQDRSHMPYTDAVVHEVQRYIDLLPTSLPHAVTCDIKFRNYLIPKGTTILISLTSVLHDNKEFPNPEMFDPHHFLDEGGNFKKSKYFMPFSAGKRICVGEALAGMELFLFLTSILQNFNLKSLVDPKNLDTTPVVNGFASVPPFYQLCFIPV
% is scaled to controls: 0 for no effect and ±100 for the full control effect.

Structure (SMILES)	activity, negative = inhibition	AC50
O=S(=O)(N/N=C/c1ccc2c(c1)OCCO2)c1ccc(Cl)cc1	–	1.41 µM (active)
Cn1c(=O)c2c(n(Cc3ccccc3)c1=O)NC(=O)C2CC(=O)NCc1cccc(Cl)c1 (stereo not given)	–	12.6 µM (active)
CN1CCN(c2ncncc2-c2cccnc2)CC1	-10.3% [at 2.29 µM]	–
COC(=O)C/C=C\[C@@H](C)[C@@H](/C=N\OC[C@@H](O)[C@H]1O[C@H]2OC(C)(C)O[C@H]2[C@@H]1O)OC	8.96% [at 11.4 µM]	–
c1ccc(CNc2nc(-c3ccoc3)nc3ccccc23)cc1	-16.4% [at 2.29 µM]	–
Cc1nc2ccccn2c1C(=O)CSc1ccccc1Cl	–	11.2 µM (active)
O=C1Cc2c([nH]c3ccc(Br)cc23)-c2ccccc2N1	-8.75%	–
c1ccc(Oc2cc(-c3ccccc3)ncn2)cc1	–	20 µM (active)
Fc1ccccc1NC(=S)NCCc1ccccc1	–	7.94 µM (active)
CC1(C)O[C@@H]2C[C@H]3[C@H]4C[C@H](F)C5=CC(=O)CC[C@]5(C)[C@@H]4[C@H](O)C[C@]3(C)[C@]2(C(=O)CO)O1	6.66% [at 25.6 µM]	–
Cc1ccc(S(=O)(=O)Oc2cc(S(=O)(=O)O)cc3cc(S(=O)(=O)O)cc(N)c23)cc1	-5.74% [at 11.4 µM]	–
CCCn1c(CC)nc([N+](=O)[O-])c1S(=O)(=O)c1ccccc1	–	inactive
CS(=O)(=O)Nc1cccc(-c2ccc3ncnc(Nc4ccc(F)cc4)c3c2)c1	-7.12% [at 2.29 µM]	–
Cc1nc2c(C(=O)N3CCOCC3)cnn2c(C)c1Cc1ccc(Cl)cc1	–	7.94 µM (active)
CN(C)C(=O)c1cn(N(C)c2ncc(C(F)(F)F)cc2Cl)c(=O)c2ccccc12	–	2.82 µM (active)
CCNc1ncc2nc(-c3ccc(F)cc3)c(=O)n(-c3ccccc3)c2n1	14%	–
CC(=O)OC[C@@H]1O[C@@H](O/N=C2/C[C@@H](O)[C@@H](O)[C@@H]3[C@H]4C(=O)N(c5ccc(F)cc5F)C(=O)[C@@H]4CC[C@H]23)[C@H](OC(C)=O)[C@H](OC(C)=O)[C@@H]1OC(C)=O	29.1% [at 11.4 µM]	–
CC1CN(C(=O)CN2C(=O)NC3(CCCCCC3)C2=O)CC(C)O1 (stereo not given)	-2.81%	–
COc1ncc2nc(-c3cccs3)c(=O)n(CCC#N)c2n1	-3.19%	–
Cc1cc(C(F)F)n2ncc(C(=O)NCc3ccccc3C(F)(F)F)c2n1	-63.8%	–
CCOC(=O)c1c(C)[nH]c(C)c1C(=O)COC(=O)c1ccc(S(=O)(=O)N(CC)CC)cc1	–	0.355 µM (active)
Cc1cc(C)cc(C(=O)N(C)[C@H](Cc2ccc(-c3ccccc3)cc2)C(=O)N[C@@H](Cc2c[nH]c3ccccc23)C(=O)O)c1	-24.1%	–
COc1ccc(NC(=O)N2CCC3(CC2)CCN(C(=O)c2csnn2)CC3)cc1	-5.5%	–
O=C(Nc1ccc2c(c1)nc1n2CCN(C2CCCCC2)C1)NC1CCCCC1	–	14.1 µM (active)
Cc1cc2c(=O)[nH]c(N)nc2nc1C	0.234% [at 11.4 µM]	–
CO[C@@H]1COC(=O)CC=C[C@@H](C)[C@@H]2C=C[C@H](O)[C@@H](COC(=O)C/C=C\[C@H]1C)O2	10.7% [at 11.4 µM]	–
COc1n[nH]c2nncnc12	1.34%	–
CN1CCN(c2ncncc2-c2ccccc2C(F)(F)F)CC1	10.5% [at 2.29 µM]	–

Structure (SMILES)	activity, negative = inhibition	AC50
CCOC(=O)c1c(N2C(=O)Nc3cc(Cl)c(Cl)cc3N2O)sc2c1CCCCC2	–	3.55 µM (active)
O=C(CC(NS(=O)(=O)c1ccc(Cl)cc1)c1ccco1)NCc1ccco1 (stereo not given)	–	10 µM (active)
Cc1ccc2nc(Nc3nc(-c4ccccc4)cc(=O)[nH]3)nc(C)c2c1	–	2.82 µM (active)
Cc1ccccc1-c1ccc2ncnc(N3CCNCC3)c2c1	4.82% [at 2.29 µM]	–
COc1cccc(/C(O)=C2/C(=O)C(=O)N(Cc3cccnc3)C2c2ccco2)c1 (stereo not given)	–	0.398 µM (active)
CCNc1ncc2nc(-c3cn(C)c4ccccc34)c(=O)n(Cc3cccc(OC)c3)c2n1	-16.9%	–
CC1CCN(c2ccc(/C=N/n3nnnc3N)cc2[N+](=O)[O-])CC1	-14.5%	–
N=c1n(-c2ccccc2)c(O)cc(=O)n1-c1ccccc1	-18.2%	–
COc1ccc(C(=O)Nc2cccc3c2C(=O)NC3=O)cc1S(=O)(=O)N1CCOCC1	-11.3%	–
Cc1ncc([N+](=O)[O-])n1CC(C)O (stereo not given)	10%	–
CCN=C1NN=C(c2ccc(C)cc2)CS1	–	6.31 µM (active)
O[C@@H](c1cc(C(F)(F)F)nc2c(Cl)cc(Cl)cc12)[C@@H]1CCCCN1	0.514% [at 11.4 µM]	–
CC(C)CNC(=S)N1CCN(C)CC1	-15.7%	–
CC(=O)N[C@H](c1ccccc1)[C@@]1(C)C[C@@H]1[C@@H](C)C(=O)Nc1ccc2ccccc2c1	–	10 µM (active)
O=C1CC(=Nc2ccccc2)NN1c1ccccc1	–	2.82 µM (active)
NCc1ccccc1CC(=O)N[C@@H]1C(=O)N2C(C(=O)O)=C(CSc3nnnn3CC(=O)O)CS[C@@H]12	-8% [at 25.6 µM]	–
Cc1ccc(CNC(=O)Cn2c(=O)oc3ccccc32)o1	-2.17%	–
CCS(=O)(=O)Nc1ccc(C2=NN(C(=O)c3ccco3)C(c3ccc(C)cc3)C2)cc1 (stereo not given)	–	2.24 µM (active)
COc1ccc(Oc2c(C=O)c3ccccc3n2C)cc1	-13%	–
Cc1cc2ccccn2c1C(=O)c1ccc(Cl)cc1	–	11.2 µM (active)
CCN(CC)C[C@@H](O)CN1CCCCc2nc(C)c(C)cc21	-1.31% [at 11.4 µM]	–
CO[C@H]1COC(=O)[C@H](C)NC(=O)C/C=C\[C@@H](C)[C@@H](NS(=O)(=O)c2ccc(C)cc2)COC(=O)[C@H](OCc2ccccc2)/C=C\[C@@H]1C	-22.3% [at 11.4 µM]	–
Cc1ccc(N(C(=O)Cn2nnc(-c3ccc(F)cc3)n2)C(CC(C)C)C(=O)NCC2CCCO2)cc1 (stereo not given)	–	3.98 µM (active)
Cc1ccc(C(=N)c2ccccc2Cc2cccc3ccccc23)c2ccccc12	5.86% [at 11.4 µM]	–
CC(C)CN1CCC2(CC1)CCN(S(=O)(=O)c1ccccc1)CC2	2.64%	–
C=CC[N+]1(CC#CCOC(c2ccccc2)c2ccccc2)CCOCC1	-4.98%	–
CC1=CC(=O)N(c2cccc(C(F)(F)F)c2)C1c1ccc(Cl)cc1 (stereo not given)	–	12.6 µM (active)
